Results published in PubChem BioAssay (NCI).
About 83,000 compounds went through this panel and 20% of them were active in at least one assay; those are over-represented in the sample as a whole.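 For each line, cells grew in 96-well plates with the test compound present at a single concentration for 48 hours.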 Calls of active or inactive are those of the source. How the source made its calls: active means growth percent below 10; inactive means the rest.

Legend:
Test in all cases: NCI-60 one-dose screen, 48 h (100 = growth as untreated, 0 = no growth, -100 = all killed)
Conditions in all cases: 10 µM
RPMI-8226 leukemia = tested on: RPMI-8226 leukemia
OVCAR-8 ovarian = tested on: OVCAR-8 ovarian
OVCAR-5 ovarian = tested on: OVCAR-5 ovarian
OVCAR-4 ovarian = tested on: OVCAR-4 ovarian
SK-OV-3 ovarian = tested on: SK-OV-3 ovarian
IGROV1 ovarian = tested on: IGROV1 ovarian
OVCAR-3 ovarian = tested on: OVCAR-3 ovarian
HS 578T breast = tested on: HS 578T breast
NCI/ADR-RES ovarian = tested on: NCI/ADR-RES ovarian
T-47D breast = tested on: T-47D breast
BT-549 breast = tested on: BT-549 breast
MDA-MB-435 melanoma = tested on: MDA-MB-435 melanoma
SW-620 colon = tested on: SW-620 colon
MCF7 breast = tested on: MCF7 breast
HCT-116 colon = tested on: HCT-116 colon
HCC-2998 colon = tested on: HCC-2998 colon
KM12 colon = tested on: KM12 colon

Measured: growth

COc1ccc(-c2nn(-c3cccc(NC(=O)c4ccc(N5CCOCC5)c(C(F)(F)F)c4)c3)cc2-c2ccncc2)cc1Cl
inactive: RPMI-8226 leukemia 14.6% | OVCAR-8 ovarian 55.3% | OVCAR-5 ovarian 73.1% | OVCAR-4 ovarian 92.3% | SK-OV-3 ovarian 83.5% | IGROV1 ovarian 94.3% | OVCAR-3 ovarian 83.3% | HS 578T breast 41.1% | NCI/ADR-RES ovarian 52.7% | T-47D breast 68.1% | BT-549 breast 67.9% | MDA-MB-435 melanoma 30% | SW-620 colon 83.3% | MCF7 breast 53% | HCT-116 colon 55.5% | HCC-2998 colon 67.6% | KM12 colon 43.7%

Nc1ccc2cc(S(=O)(=O)O)cc(O)c2c1N=Nc1ccc(F)cc1
inactive: RPMI-8226 leukemia 106% | OVCAR-8 ovarian 107% | OVCAR-5 ovarian 99.5% | OVCAR-4 ovarian 137% | SK-OV-3 ovarian 103% | IGROV1 ovarian 120% | OVCAR-3 ovarian 117% | HS 578T breast 111% | NCI/ADR-RES ovarian 99.3% | T-47D breast 101% | BT-549 breast 102% | MDA-MB-435 melanoma 113% | SW-620 colon 104% | MCF7 breast 111% | HCT-116 colon 93.4% | HCC-2998 colon 102% | KM12 colon 107%

CN(C)CCCn1c(=O)c2ccccc2c2cnc3[nH]ccc3c21
active: RPMI-8226 leukemia -23.6% | OVCAR-8 ovarian 6.28% | OVCAR-4 ovarian 2.71% | SK-OV-3 ovarian 4.51% | IGROV1 ovarian 9.28% | T-47D breast -11.3% | SW-620 colon 5.02% | MCF7 breast 1.25% | HCT-116 colon 2.85% | KM12 colon 9.58%
inactive: OVCAR-5 ovarian 19.5% | OVCAR-3 ovarian 17.9% | HS 578T breast 24.8% | NCI/ADR-RES ovarian 26.5% | BT-549 breast 34.1% | MDA-MB-435 melanoma 11.9% | HCC-2998 colon 30.3%

O=C(Nc1ccc(CO)cc1)c1ccccc1Nc1ccnc(C(F)(F)F)c1
inactive: RPMI-8226 leukemia 89% | OVCAR-8 ovarian 98.3% | OVCAR-5 ovarian 104% | OVCAR-4 ovarian 98.2% | SK-OV-3 ovarian 101% | IGROV1 ovarian 101% | OVCAR-3 ovarian 110% | HS 578T breast 93.7% | NCI/ADR-RES ovarian 102% | T-47D breast 86.9% | BT-549 breast 104% | MDA-MB-435 melanoma 106% | SW-620 colon 105% | MCF7 breast 97.1% | HCT-116 colon 101% | HCC-2998 colon 106% | KM12 colon 99.4%

Fc1ccc(-c2nnc(-c3c(-c4ccc(F)cc4)nc4ccccn34)o2)cc1
inactive: RPMI-8226 leukemia 85.1% | OVCAR-8 ovarian 36.7% | OVCAR-5 ovarian 99.9% | OVCAR-4 ovarian 88.8% | SK-OV-3 ovarian 85.3% | IGROV1 ovarian 114% | OVCAR-3 ovarian 90.3% | HS 578T breast 92.4% | NCI/ADR-RES ovarian 67.7% | T-47D breast 62.3% | BT-549 breast 60.2% | MDA-MB-435 melanoma 85.1% | SW-620 colon 91.1% | MCF7 breast 59.8% | HCT-116 colon 45.4% | HCC-2998 colon 94.1% | KM12 colon 79.9%

COc1cc(Cl)cc(-c2nn(-c3cccc(NC(=O)c4ccc(Cl)c(Cl)c4)c3)cc2-c2ccncc2)c1
inactive: RPMI-8226 leukemia 46% | OVCAR-8 ovarian 58.4% | OVCAR-5 ovarian 79.2% | OVCAR-4 ovarian 58.6% | SK-OV-3 ovarian 80.1% | IGROV1 ovarian 71.6% | OVCAR-3 ovarian 53.4% | HS 578T breast 63.6% | NCI/ADR-RES ovarian 61.4% | T-47D breast 63.2% | BT-549 breast 85.2% | MDA-MB-435 melanoma 80.7% | SW-620 colon 84.2% | MCF7 breast 57.7% | HCT-116 colon 44.1% | HCC-2998 colon 77.8% | KM12 colon 62.3%

COc1cc(-c2cc(/C=C3\C(=O)Nc4ccc(Cl)cc43)[nH]n2)cc(OC)c1OC
inactive: OVCAR-5 ovarian 68.4% | OVCAR-4 ovarian 17% | SK-OV-3 ovarian 82.5% | OVCAR-3 ovarian 34.2% | NCI/ADR-RES ovarian 11.4% | T-47D breast 24.8% | BT-549 breast 27.1% | MDA-MB-435 melanoma 10.3% | SW-620 colon 27.3% | HCC-2998 colon 73.2%
active: RPMI-8226 leukemia -18.3% | OVCAR-8 ovarian 7.57% | IGROV1 ovarian -10.2% | HS 578T breast 6.98% | MCF7 breast 0.175% | HCT-116 colon 4.26% | KM12 colon 7.16%

COc1ccc(C2=NN(C(=O)c3ccc(S(C)(=O)=O)cc3)C(c3ccc(OC)c(OC)c3)C2)c(OC)c1 (configuration not stated)
inactive: RPMI-8226 leukemia 110% | OVCAR-8 ovarian 108% | OVCAR-5 ovarian 107% | OVCAR-4 ovarian 106% | SK-OV-3 ovarian 84.2% | IGROV1 ovarian 106% | OVCAR-3 ovarian 99.9% | HS 578T breast 101% | NCI/ADR-RES ovarian 107% | T-47D breast 74.8% | BT-549 breast 91.6% | MDA-MB-435 melanoma 108% | SW-620 colon 105% | MCF7 breast 98.7% | HCT-116 colon 82.7% | HCC-2998 colon 102% | KM12 colon 100%

COc1cc(-c2cc(/C=C/C(=O)c3ccc(F)c(F)c3)[nH]n2)cc(OC)c1OC
inactive: RPMI-8226 leukemia 22.6% | OVCAR-8 ovarian 58.1% | OVCAR-5 ovarian 76% | OVCAR-4 ovarian 40.1% | SK-OV-3 ovarian 90% | IGROV1 ovarian 73.1% | OVCAR-3 ovarian 49.6% | HS 578T breast 61.3% | NCI/ADR-RES ovarian 63.5% | T-47D breast 53.6% | BT-549 breast 94.2% | MDA-MB-435 melanoma 51.7% | SW-620 colon 67.2% | MCF7 breast 48.3% | HCT-116 colon 29.3% | HCC-2998 colon 87.1% | KM12 colon 41%

O=C(Nc1ccccc1)Nc1cccc(-n2cc(-c3ccncc3)c(-c3ccc(O)c(Cl)c3)n2)c1
inactive: OVCAR-8 ovarian 42.7% | OVCAR-5 ovarian 91.1% | OVCAR-4 ovarian 72.8% | SK-OV-3 ovarian 58.6% | IGROV1 ovarian 89.7% | OVCAR-3 ovarian 73.8% | HS 578T breast 40% | NCI/ADR-RES ovarian 83.2% | T-47D breast 44.6% | BT-549 breast 67.1% | MDA-MB-435 melanoma 52.4% | SW-620 colon 50.8% | MCF7 breast 32.5% | HCT-116 colon 41.2% | HCC-2998 colon 44.2% | KM12 colon 32.6%
active: RPMI-8226 leukemia 9.53%

O=C(Nc1cccc(-n2cc(-c3ccncc3)c(-c3ccc(O)c(Cl)c3)n2)c1)c1cccc(C(F)(F)F)c1
inactive: RPMI-8226 leukemia 13.4% | OVCAR-8 ovarian 18.4% | OVCAR-5 ovarian 89.4% | OVCAR-4 ovarian 51.2% | SK-OV-3 ovarian 71.2% | IGROV1 ovarian 51.6% | OVCAR-3 ovarian 45.1% | HS 578T breast 41.2% | NCI/ADR-RES ovarian 35.1% | T-47D breast 15% | BT-549 breast 43.9% | MDA-MB-435 melanoma 33.7% | SW-620 colon 26.1% | MCF7 breast 13.9% | HCT-116 colon 21.7% | HCC-2998 colon 25.7% | KM12 colon 20.2%

COc1ccc2c(c1)sc1nc(-c3ccccc3)c(-c3ccc(O)c(OC)c3)n12
active: MDA-MB-435 melanoma -24.6%
inactive: RPMI-8226 leukemia 78.5% | OVCAR-8 ovarian 97.5% | OVCAR-5 ovarian 107% | OVCAR-4 ovarian 102% | SK-OV-3 ovarian 96% | IGROV1 ovarian 72.8% | OVCAR-3 ovarian 83.5% | HS 578T breast 84.6% | NCI/ADR-RES ovarian 64.6% | T-47D breast 111% | BT-549 breast 68.2% | SW-620 colon 39.9% | MCF7 breast 93.4% | HCT-116 colon 33.2% | HCC-2998 colon 42.5% | KM12 colon 37.1%

O=C1N=NC2=C1c1c3ccccc3c(O)n1CC2
inactive: RPMI-8226 leukemia 101% | OVCAR-8 ovarian 101% | OVCAR-5 ovarian 103% | OVCAR-4 ovarian 106% | SK-OV-3 ovarian 100% | IGROV1 ovarian 117% | OVCAR-3 ovarian 127% | HS 578T breast 147% | NCI/ADR-RES ovarian 105% | T-47D breast 103% | BT-549 breast 110% | MDA-MB-435 melanoma 99.8% | SW-620 colon 106% | MCF7 breast 94.2% | HCT-116 colon 93.9% | HCC-2998 colon 101% | KM12 colon 109%

Cc1ccc(-c2n[nH]c(=O)c3noc(-c4ccc(C)cc4)c23)cc1
active: OVCAR-3 ovarian -13.3% | MDA-MB-435 melanoma -13.3%
inactive: RPMI-8226 leukemia 11.8% | OVCAR-8 ovarian 43.3% | OVCAR-5 ovarian 66.2% | OVCAR-4 ovarian 59.4% | SK-OV-3 ovarian 21.4% | IGROV1 ovarian 53.5% | HS 578T breast 21.9% | NCI/ADR-RES ovarian 32.5% | T-47D breast 28.6% | BT-549 breast 38.3% | SW-620 colon 28% | MCF7 breast 20.2% | HCT-116 colon 32.2% | HCC-2998 colon 70.3% | KM12 colon 35.9%

FC(F)(F)c1ccc(-c2cnc(Cl)nc2N2CCC3(CC2)OCCO3)cc1
inactive: RPMI-8226 leukemia 76.3% | OVCAR-8 ovarian 95% | OVCAR-5 ovarian 92.9% | OVCAR-4 ovarian 89.9% | SK-OV-3 ovarian 88.9% | IGROV1 ovarian 83.6% | OVCAR-3 ovarian 96% | HS 578T breast 105% | NCI/ADR-RES ovarian 87.4% | T-47D breast 88.8% | BT-549 breast 97.1% | MDA-MB-435 melanoma 101% | SW-620 colon 103% | MCF7 breast 98.9% | HCT-116 colon 82.7% | HCC-2998 colon 102% | KM12 colon 96.3%

CC(=O)c1nc2ccccc2n1CCN1CCN(C)CC1
inactive: OVCAR-8 ovarian 34.8% | OVCAR-5 ovarian 53.7% | OVCAR-4 ovarian 64.6% | SK-OV-3 ovarian 27.4% | IGROV1 ovarian 39.3% | HS 578T breast 48.3% | NCI/ADR-RES ovarian 97% | T-47D breast 33.4% | BT-549 breast 48.1% | SW-620 colon 29.6% | MCF7 breast 17.8% | HCT-116 colon 11% | HCC-2998 colon 37.9% | KM12 colon 14.1%
active: RPMI-8226 leukemia 3.09% | OVCAR-3 ovarian 4.3% | MDA-MB-435 melanoma -80.2%
